Pf apPOL inh: Pf-apPOL DNA polymerase inhibition; Recombinant Pf-apPOL, molecular beacon fluorescence, 1.5 h; inhibition, % at 10 µM; hit rate 0.25% among 210,000; AID 1794808
mHTT-CaM PPI inh: inhibitors of human mutant huntingtin-calmodulin interaction | AID 1671202 | AlphaScreen His-mHTT/GST-CaM binding, luminescence | inhibition, % at 15 µM | P42858 | hit rate 3.6% among 190,000;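 further: 0% = both proteins with DMSO and 100% = one protein alone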
The depositor's hits bear a star; x = no result shown; ! = not active in a repeat. Shown are actives, neighbours in structure and some others; about 3.5% of the full set was active somewhere. No stated cut-off is given here; in the data, active means inhibition above about 50%; inactive means the rest.

SMILES	Pf apPOL inh	mHTT-CaM PPI inh
Nc1ccc(C(=O)c2ccc(N)c(N)c2)cc1N	-11	10
CCNC(=O)C1CCCc2c1[nH]c1ccc(Cl)cc21 (centres undefined)	-4	100*!
COc1cc(OC)c(C=Nc2ccccc2)cc1Br	-2	4
O=C(O)c1ccc2c(c1)C1C=CCC1C(c1ccc(Cl)cc1Cl)N2 (centres undefined)	-4	67*
Cc1ccc(CNC(=O)COc2ccc(Br)cc2)cc1	-2	-3
Cc1ccc(/C=C2\SC(N3CC(C)OC(C)C3)=NC2=O)o1 (centres undefined)	-1	3
COc1ccc(Oc2ccc(N)cc2)cc1	-5	22
CN1c2ccccc2C(C)(C)C12C=Cc1cc([N+](=O)[O-])ccc1O2 (centres undefined)	-6	-4
O=c1cc(-c2ccccc2)c2ccc(O)c(CN3CCOCC3)c2o1	2	-10
c1ccn(-c2nnc(C3CC3)s2)c1	-10	x
COc1cc2oc(-c3ccccc3)cc(=O)c2c(O)c1CN(C)C	27	100*
O=C(Nc1ccc(Cl)cc1-c1nc2ccccc2[nH]c1=O)c1ccccc1F	-8	-9
COC(=O)c1ccc(Oc2c(C)oc3c4c(ccc3c2=O)OCN(Cc2ccccn2)C4)cc1	-36	100*
COc1ccccc1NC1=CC(=NS(=O)(=O)c2ccc(Cl)cc2)c2ccccc2C1=O	4	94*
COCCCNC(=O)NCCC1CCN(C(=O)NC2CCCCC2)CC1	-3	-6
Cc1ccnc(NC(=O)c2ccc(-c3nc(-c4ccccc4)no3)cc2)c1	-3	-5
O=C(NCCCOc1cccc2cccnc12)c1ccc2c(c1)OCO2	-4	7
CSc1ccc(NC(=O)N2CCc3nc4cc[nH]n4c(=O)c3C2)cc1	-1	-2
C#CCOCC1CCCN(S(=O)(=O)C2CC2)C1 (centres undefined)	0	-7
O=[N+]([O-])c1cc(Oc2ccc3c(c2)CCC3)cc(-n2cnnn2)c1	x	51*
Cc1ccc(CCCC(=O)Nc2ccc(C(=O)N(C)C)cc2)cc1	-17	-5
CCCc1nc(C2CC(=O)N(c3ccc(OC)cc3)C2)no1 (centres undefined)	1	0
O=C(c1ccccc1)N1N=C(C(F)(F)F)CC1(O)c1cccc([N+](=O)[O-])c1 (centres undefined)	-5	53*
NC(CC(=O)O)c1ccc(Cl)cc1 (centres undefined)	-2	-4
c1ccc(CNc2nc(-c3ccccn3)cs2)cc1	-2	100*
SMILES	Pf apPOL inh	mHTT-CaM PPI inh
O=C(c1c[nH]c2ccccc12)N1CCC2(CC1)NC(=O)N(Cc1ccc(F)cc1)C2=O	-5	58*
CN(C)C1CN(C(=O)c2ccc(F)cc2)CCC1(O)c1ccccc1 (centres undefined)	-3	2
Cc1ccc(NC(=O)N2CCCC2c2nc(-c3ccc(F)cc3F)no2)c(Cl)c1 (centres undefined)	-3	-21
COc1cc(C(Nc2ccccn2)c2ccc3cccnc3c2O)cc(Br)c1OC (centres undefined)	-3	98*
COc1ccc(NC(=O)N2CCc3cn(CC(C)C)c4cccc(c34)C2)cc1	1	9
Cc1ccc(S(=O)(=O)NC2CCN(c3ccccc3)C2=O)cc1 (centres undefined)	-5	-4
Cc1cc(OCC(=O)Nc2cccc(Cl)c2)nc(N2CCC(C)CC2)n1	0	-14
CCOC(=O)C1CCN(Cc2cc(=O)oc3ccc(CC)cc23)CC1	-17	3
CCn1cc(-c2nc(C)c(C(=O)N3CCOCC3)s2)c2cccnc21	0	9
COc1cc(CN2CCN(C/C=C/c3ccccc3)CC2)cc(OC)c1O	-6	20
O=C(NCc1cn[nH]c1-c1ccccc1)c1ccc(C(F)(F)F)cc1	-4	-10
COc1ccc(CN(CCC2(c3ccccc3)CCOC(C)(C)C2)C(C)=O)cc1OC (centres undefined)	1	68*
Cc1ccnc(NC(=O)C2CCCN(c3cc(-n4cccn4)ncn3)C2)c1 (centres undefined)	-2	49
COc1ccc(CNC(=O)C2CCN(CC(C)C)CC2)cc1	-3	-4
CCn1cc(S(=O)(=O)N2CCCn3nc(-c4cccs4)cc3C2)cn1	0	-1
Cc1ccc(/C=C/NC(=O)c2ccco2)cc1C	-4	77*
Cc1ccc(OCC(=O)N2CCOCC2)c(C)c1	-3	-5
COCOCCn1cc(CN2CCS(=O)(=O)N(Cc3ccc(-c4ccc(F)nc4)cc3)C(C(C)C)C2=O)nn1 (centres undefined)	-4	-8
CC1=NOC(=O)/C1=C/c1ccccc1OCc1ccc(Br)cc1	1	54*
CCN1c2cc(C)ccc2-n2cccc2C12CCN(C(=O)Nc1cc(F)ccc1F)CC2	1	51*
Cc1ccc(C(=O)N2CCC(CCNS(=O)(=O)c3cc(C)c(C)cc3C)CC2)cc1	2	45
COc1ccc(OC)c(Nc2ncc3c(n2)CCN(CCc2ccccc2)C3)c1	-3	59*
CCC(C)NC(=O)c1c[nH]c2ccc(S(=O)(=O)N3CCc4ccccc43)cc2c1=O (centres undefined)	-5	18
Cc1sc2ncnc(Nc3ccc(N4CCCCC4)cc3)c2c1C	4	24
CCc1ccc(-n2[nH]c3c(cnc4ccc(C(=O)NC(C)C)cc43)c2=O)cc1	-4	-5
SMILES	Pf apPOL inh	mHTT-CaM PPI inh
COc1ccccc1-c1cc(C(=O)N2CCCC2c2ccccc2C)no1 (centres undefined)	-5	11
O=[N+]([O-])c1cccc2c1NC(c1ccc(F)cc1)C1CC=CC21 (centres undefined)	0	83*
CCCNC(=O)N1CC(c2nc(-c3cccnc3)no2)C2(CCOCC2)C1 (centres undefined)	-4	0
Cc1nc(C(=O)NCCN(C)C2CCCCC2)c(C)n1C1CCN(C)CC1	-2	7
COc1cccc(NC(=O)CSc2nnc(Cc3ccccc3)n2C)c1	0	73*
COc1ccccc1/C=C/C=C1\N=C(c2ccccc2C)OC1=O	-1	15
CC(=O)N1CCCN(C2=Nc3ccc(C)cc3Oc3ccccc32)CC1	-6	54*
Cc1nn(-c2ccc(C(=O)N3CCN(c4cccc(Cl)c4)CC3)cc2)c2c1C(=O)CCC2	-2	83*
CCn1ccc2sc(C)c(C(=O)N3CCC(N4CCCCC4)CC3)c2c1=O	-14	22
O=C(Nc1cc(Cl)cc(Cl)c1)c1ccc(F)c(S(=O)(=O)NC2CCCC2)c1	31	54*
Cc1ccc(C(=O)N2CCC(CCNS(=O)(=O)c3cccc4nsnc34)CC2)cc1	-2	51*
Cc1ccc(C2CC(C(F)(F)F)n3ncc(C(=O)Nc4ccccc4Cl)c3N2)cc1 (centres undefined)	-5	0
O=C(Cc1nc(-c2ccccn2)n[nH]1)Nc1ccc(F)cc1F	-17	97*
O=S(=O)(NCCNc1ccc(Nc2cccnc2)nn1)c1ccc2c(c1)OCCO2	-3	4
O=C1Nc2ccccc2Oc2cc([N+](=O)[O-])cc(Oc3ccc(Cl)cc3)c21	-2	51*
N#CC1=C(N)C(C#N)(C#N)C(c2cccs2)C2CC(c3ccccc3)CC=C12 (centres undefined)	-4	96*

Screening results (PubChem BioAssay)
